Here are results for 9 compounds from PubChem BioAssay (Tox21).

Experiment [1] deals with KiSS-1 receptor (Homo sapiens) (UniProt Q969F8). Briefly: Human kisspeptin (KISS1R) small molecule agonists, calcium flux assay in KISS1R-HEK293 cells (AID 1920064; active means well fitted activation curve with a large enough effect in the repeat runs). In outline: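 Cells plated and incubated 18 h; dye added, 1 h at 37 C; compounds in DMSO pinned in; signal read at 480/540 nm every second for 3 min. Each compound tested at 15 concentrations in triplicate.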
For orientation: Calcium assays in cells follow changes in intracellular calcium, usually with a dye or a luminescent sensor.

Experiment [2] can be described thus: G protein-coupled receptor (GPCR) small molecule agonists, calcium flux assay: HEK293 wild type cell line counter screen (AID 1920065). The procedure, abridged:
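Counter-screen of the Tox21 10K library for non-specific calcium release: dye-loaded cells received compounds in DMSO and were monitored by kinetic fluorescence (480/540 nm, 3 min). Fifteen concentrations, run in triplicate.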

A short description of experiment [3]: p53 small molecule agonists, cell-based qHTS assay with human liver microsomes (AID 1963577).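 Further: p53 response element beta-lactamase reporter cells with liver microsomes plus NADPH.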 In outline:
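Metabolically competent format: test substances, human liver microsomes and NADPH (both 0.5 mg/mL final) incubated with p53RE-bla cells 16 h at 37 C. Beta-lactamase reporter signal then quantified by fluorescence.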

The nature of experiment [4]: p53 small molecule agonists, cell-based qHTS assay with human liver microsomes: qHTS cell viability counter screen (AID 1963579). Further: nearly all actives have a fitted effect of over 45% in size. In outline:
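Tox21 library compounds, delivered from DMSO stocks, were tested on p53RE-bla cells together with 0.5 mg/mL human liver microsomes and 0.5 mg/mL NADPH (final) over 16 h at 37 C; CellTiter-Glo luminescence served as the cytotoxicity measure.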
On the technique in general: In qHTS, concentration-response curves come from the screen itself.

Experiment [5] is described as follows: p53 small molecule agonists, cell-based qHTS assay with rat liver microsomes: qHTS cell viability counter screen (AID 1963580). Further: nearly all actives have a fitted effect of over 45% in size. In outline: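 p53RE-bla HCT-116 cells (4,000/well) rested 5 h at 37 C, then given Tox21 compounds in DMSO with rat liver microsomes (0.5 mg/mL final) plus NADPH (0.5 mg/mL final) for 16 h at 37 C. Viability read by CellTiter-Glo luminescence after 30 min at room temperature.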

A short description of experiment [6]: p53 small molecule agonists, cell-based qHTS assay: qHTS cell viability counter screen (AID 1963581). Further: nearly all actives have a fitted effect of over 45% in size. Further: potency means the concentration at half of the fitted maximal effect. The procedure, abridged:
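Cells: HCT-116 with p53 response element-driven beta-lactamase. Treatment: 16 h, 37 C, compounds in DMSO. Read: CellTiter-Glo luminescence after 30 min RT.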

Experiment [7] can be described thus: p53 small molecule agonists, cell-based qHTS assay (AID 1963582; active means well fitted activation curve with a large enough effect in the signal ratio in the repeat runs, not every such curve was filed as active; the % refers to the signal ratio). In outline:
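Quantitative HTS in p53RE-bla cells: after a 5 h settling period, compounds delivered in DMSO were left on cells for 16 h at 37 C, and reporter induction was measured as fluorescence following 2 h substrate loading.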

In experiment [8] the target is 5-hydroxytryptamine receptor 2A (Homo sapiens) (UniProt P28223). Description: 5-hydroxytryptamine receptor 2A (HTR2A) small molecule agonists, cell-based qHTS assay (AID 1963587). Further: nearly all actives have a fitted effect of over 30% in size. The procedure, abridged:
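HTR2A-CHO cells, plated 18 h at 37 C/5% CO2, dye-loaded 1 h at 37 C; compounds in DMSO added by pin tool (agonist mode). Intracellular calcium flux read as kinetic fluorescence on FDSS over 2 min at 1 s intervals.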

Experiment [9] has as its target Muscarinic acetylcholine receptor M1 (Homo sapiens) (UniProt P11229). Description: Cholinergic receptor muscarinic 1 (CHRM1) small molecule antagonists, cell-based qHTS assay (AID 1963588). Further: nearly all actives have a fitted effect of over 40% in size. The procedure, abridged: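 CHRM1-CHO calcium-flux assay, antagonist mode. Cells were seeded 18 h, dye-loaded 1 h at 37 C and given compound for 5 min at RT, then acetylcholine was added at 50nM. FDSS fluorescence was read 3 min; 15 concentrations, three runs.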

Experiment [10] in a line: cAMP Responsive Elements (CRE) small molecule agonists, cell-based qHTS assay (AID 1963590). The procedure, abridged:
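Agonist mode qHTS in CRE-bla HEK 293T cells: compounds dosed from DMSO for 3 h at 37 C/5% CO2, followed by LiveBLAzer B/G FRET substrate for 2 h at room temperature.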

A short description of experiment [11]: cAMP Responsive Elements (CRE) small molecule antagonists, cell-based qHTS assay (AID 1963591; active means well fitted inhibition curve with a large enough effect in the signal ratio in the repeat runs, not every such curve was filed as active; the % refers to the signal ratio). The procedure, abridged:
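Antagonist mode: test compounds are co-incubated with the adenylyl cyclase activator NKH477 (0.25 uM final) on CRE-bla HEK293T cells for 3 h at 37 °C, followed by LiveBLAzer substrate loading.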

Experiment [12] addresses Beta-2 adrenergic receptor (Homo sapiens) (UniProt P07550). Description: Adrenergic beta2 receptor (ADRB2) small molecule antagonists, cell-based qHTS assay (AID 1963592). Further: series mostly up to about 92 µM; nearly all actives have a fitted effect of over 50% in size. The procedure, abridged:
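Cells (CHO, stable ADRB2 overexpression) incubated 18-20hr at 37C; compounds added from DMSO; agonist mix (1nM isoproterenol, 100uM IBMX, 25uM Ro-20-1724) added; 0.5hr RT; d2-cAMP and anti-cAMP-cryptate added; 1hr RT; 665/615 nm read.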

Experiment [13] has the same target. Description: Adrenergic beta2 receptor (ADRB2) small molecule agonists, cell-based qHTS assay (AID 1963593).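 Further: CHO cells stably overexpressing human ADRB2.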 In outline:
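CHO cells stably over-expressing ADRB2 were plated overnight at 37C, then dosed with compounds plus a stimulation mix containing 100uM IBMX and 25uM Ro-20-1724 for 0.5hr at room temperature. cAMP was measured by HTRF competition, 1hr.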

The target in experiment [14] is D(2) dopamine receptor (Homo sapiens) (UniProt P14416). Description: Dopamine D2 receptor (DRD2) small molecule agonists, cell-based qHTS assay (AID 1963594). Further: nearly all actives have a fitted effect of over 35% in size. The procedure, abridged:
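HEK293 cells stably expressing DRD2 were cultured 24 h at 37 C, then given Ro20-1724 (0.1 mM final) and compounds for 10 min at room temperature. NKH477 (200nM) was then added for 30 min. cAMP was read by HTRF.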

For experiment [15] the target is unchanged. Briefly: Dopamine D2 receptor (DRD2) small molecule antagonists, cell-based qHTS assay (AID 1963595; active means well fitted inhibition curve with a large enough effect in the signal ratio in the repeat runs, with a control signal flat; the % refers to the signal ratio). The procedure, abridged: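 Antagonism was scored as restored cAMP in HEK293-DRD2 cells. These cells were stimulated with 200 nM NKH477 and 12 nM quinpirole for 30 min at room temperature, in the presence of 0.1 mM Ro20-1724.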
The nature of experiment [16]: Nuclear factor erythroid 2-related factor 2/antioxidant responsive element (Nrf2/ARE) small molecule agonists: luciferase reporter gene qHTS assay in human keratinocytes (AID 1919969). Further: nearly all actives have a fitted effect of over 35% in size.
Experiment [17] has as its target Gonadotropin-releasing hormone receptor (Homo sapiens) (UniProt P30968). Description: Human gonadotropin-releasing hormone receptor (GnRHR) small molecule agonists, calcium flux assay in GnRHR-HEK293 cells (AID 1920063). Further: nearly all actives have a fitted effect of over 35% in size. The procedure, abridged:
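Cells: HEK293 stably expressing human GnRHR. Steps: overnight (18 h) culture, 1 h calcium dye loading at 37 C, compound addition, kinetic fluorescence read at 480/540 nm. Each compound tested at 15 concentrations in triplicate.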

A short description of experiment [18]: p53 small molecule agonists, cell-based qHTS assay with rat liver microsomes (AID 1963578). In outline: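 Each plate received p53RE-bla cells, then compound, then rat liver microsomes and NADPH (both 0.5 mg/mL final). Plates were held 16 h at 37 C, and beta-lactamase activity was detected with LiveBLAzer over 2 h.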
Experiment [19] concerns the target 5-hydroxytryptamine receptor 2A (Homo sapiens) (UniProt P28223). Briefly: 5-hydroxytryptamine receptor 2A (HTR2A) small molecule antagonists, cell-based qHTS assay (AID 1963586). Further: nearly all actives have a fitted effect of over 45% in size. In outline:
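Antagonist-mode intracellular calcium assay: DOI (4 nM) added after 5 min compound pre-incubation at room temperature to dye-loaded HTR2A-CHO cells. Fluorescence followed for 3 min, sampled every second.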

Experiment [20] has as its target Muscarinic acetylcholine receptor M1 (Homo sapiens) (UniProt P11229). Description: Cholinergic receptor muscarinic 1 (CHRM1) small molecule agonists, cell-based qHTS assay (AID 1963589). Further: nearly all actives have a fitted effect of over 35% in size. In outline: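 Agonist-mode qHTS in CHO cells stably carrying human muscarinic M1. Intracellular calcium is tracked by fluorescence every second after compound transfer; each compound runs at 15 concentrations in three independent runs.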

Records with an inconclusive call do not appear. Where a structure was tested more than once in an assay, its records may differ in their call. The source made the active and inactive calls. Unless noted, the call rests on the fitted dose curve.

Chain of Gonadotropin-releasing hormone receptor (Homo sapiens) (P30968 whole entry, looked up): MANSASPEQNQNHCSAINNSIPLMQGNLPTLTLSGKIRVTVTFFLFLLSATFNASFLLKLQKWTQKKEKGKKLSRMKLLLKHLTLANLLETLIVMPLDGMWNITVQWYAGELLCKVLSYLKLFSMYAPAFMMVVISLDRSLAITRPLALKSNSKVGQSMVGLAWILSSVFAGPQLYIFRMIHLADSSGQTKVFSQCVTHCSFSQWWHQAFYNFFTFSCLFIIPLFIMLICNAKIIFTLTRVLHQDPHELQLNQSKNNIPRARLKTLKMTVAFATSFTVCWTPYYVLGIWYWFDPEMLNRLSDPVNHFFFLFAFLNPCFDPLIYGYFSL
Chain of D(2) dopamine receptor (Homo sapiens) (P14416 whole entry, looked up): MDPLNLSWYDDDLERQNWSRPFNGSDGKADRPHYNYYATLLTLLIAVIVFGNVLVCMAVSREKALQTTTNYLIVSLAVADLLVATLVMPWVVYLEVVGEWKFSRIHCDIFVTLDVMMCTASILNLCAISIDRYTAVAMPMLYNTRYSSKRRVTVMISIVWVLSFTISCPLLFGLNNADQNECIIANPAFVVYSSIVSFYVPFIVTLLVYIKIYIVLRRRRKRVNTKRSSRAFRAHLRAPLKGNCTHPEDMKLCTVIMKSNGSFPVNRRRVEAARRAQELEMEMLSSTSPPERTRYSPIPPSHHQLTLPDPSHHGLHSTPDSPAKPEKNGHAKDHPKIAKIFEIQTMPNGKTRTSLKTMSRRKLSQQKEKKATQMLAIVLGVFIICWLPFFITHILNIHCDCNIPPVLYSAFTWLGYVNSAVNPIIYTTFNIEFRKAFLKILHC
Chain of KiSS-1 receptor (Homo sapiens) (Q969F8 whole entry, looked up): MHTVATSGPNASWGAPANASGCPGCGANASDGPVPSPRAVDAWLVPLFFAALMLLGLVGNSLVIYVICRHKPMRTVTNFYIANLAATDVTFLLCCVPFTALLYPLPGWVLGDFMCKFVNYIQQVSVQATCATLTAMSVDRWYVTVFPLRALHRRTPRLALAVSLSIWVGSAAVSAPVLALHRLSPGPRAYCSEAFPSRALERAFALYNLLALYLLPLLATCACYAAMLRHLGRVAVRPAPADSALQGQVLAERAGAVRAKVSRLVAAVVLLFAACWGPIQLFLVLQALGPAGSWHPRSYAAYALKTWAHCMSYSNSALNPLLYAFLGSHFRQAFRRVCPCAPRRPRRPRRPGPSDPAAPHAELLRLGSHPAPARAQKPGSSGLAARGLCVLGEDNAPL
Chain of 5-hydroxytryptamine receptor 2A (Homo sapiens) (P28223 whole entry, looked up): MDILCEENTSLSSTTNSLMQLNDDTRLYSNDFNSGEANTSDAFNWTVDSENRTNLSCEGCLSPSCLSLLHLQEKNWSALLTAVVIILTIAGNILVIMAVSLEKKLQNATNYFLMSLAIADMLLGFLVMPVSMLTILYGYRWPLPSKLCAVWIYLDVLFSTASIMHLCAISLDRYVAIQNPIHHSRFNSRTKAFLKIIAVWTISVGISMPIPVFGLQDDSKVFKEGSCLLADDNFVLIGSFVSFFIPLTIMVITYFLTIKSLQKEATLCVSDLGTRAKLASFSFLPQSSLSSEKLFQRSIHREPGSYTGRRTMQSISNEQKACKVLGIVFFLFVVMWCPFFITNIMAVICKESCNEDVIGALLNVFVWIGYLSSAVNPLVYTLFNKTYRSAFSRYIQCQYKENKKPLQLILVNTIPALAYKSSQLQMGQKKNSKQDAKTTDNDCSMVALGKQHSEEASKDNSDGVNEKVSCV
Chain of Muscarinic acetylcholine receptor M1 (Homo sapiens) (P11229 whole entry, looked up): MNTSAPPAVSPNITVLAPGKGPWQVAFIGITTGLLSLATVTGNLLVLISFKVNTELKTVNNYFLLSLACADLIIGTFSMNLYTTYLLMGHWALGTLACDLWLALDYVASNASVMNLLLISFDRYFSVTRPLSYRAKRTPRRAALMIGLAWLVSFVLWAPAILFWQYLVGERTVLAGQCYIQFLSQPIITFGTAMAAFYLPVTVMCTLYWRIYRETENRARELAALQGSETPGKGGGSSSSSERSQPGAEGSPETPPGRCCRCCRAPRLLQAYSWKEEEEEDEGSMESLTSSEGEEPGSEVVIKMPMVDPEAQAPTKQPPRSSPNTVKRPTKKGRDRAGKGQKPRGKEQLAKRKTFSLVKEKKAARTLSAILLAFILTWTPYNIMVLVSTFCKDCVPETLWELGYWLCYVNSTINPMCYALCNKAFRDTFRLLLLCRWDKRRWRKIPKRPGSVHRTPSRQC
Chain of Beta-2 adrenergic receptor (Homo sapiens) (P07550 whole entry, looked up): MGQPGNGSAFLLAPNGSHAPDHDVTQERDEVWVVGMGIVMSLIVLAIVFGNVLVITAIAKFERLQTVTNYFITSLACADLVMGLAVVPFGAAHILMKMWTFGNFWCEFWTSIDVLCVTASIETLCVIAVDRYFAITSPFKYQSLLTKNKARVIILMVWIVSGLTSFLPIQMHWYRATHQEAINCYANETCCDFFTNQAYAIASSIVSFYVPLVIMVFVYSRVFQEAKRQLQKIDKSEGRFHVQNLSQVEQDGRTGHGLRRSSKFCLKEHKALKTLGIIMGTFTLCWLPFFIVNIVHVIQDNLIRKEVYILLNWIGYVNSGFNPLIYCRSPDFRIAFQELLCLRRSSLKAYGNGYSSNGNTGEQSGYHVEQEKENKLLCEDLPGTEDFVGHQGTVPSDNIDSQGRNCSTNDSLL

On to `CC(C)c1cccc(O)c1`, for which the Potency result in experiment [1], in experiment [2], in experiment [3], in experiment [4], in [5] and in experiment [6] was “inactive” in each case. For the same compound, the Potency entry in experiment [7], in [8], in [9], in experiment [10], in [11] and in experiment [12] was “inactive” each time. The Potency result in experiment [13], in [14] and in [15] was “inactive” throughout.

As to `[Cl][Eu]([Cl])[Cl]`, the Potency entry in [16], in experiment [17], in experiment [1], in experiment [2], in experiment [3] and in [18] was “inactive” throughout. The Potency result in [4], in [5], in experiment [6], in [7], in [19] and in experiment [8] was “inactive” in each case. Moreover, the Potency entry in experiment [9], in experiment [20], in experiment [10] and in [11] was “inactive” in each case.

`COC(=O)OC`: the Potency entry in experiment [17], in experiment [1], in experiment [3], in experiment [18], in experiment [5] and in experiment [7] was “inactive” in each case. For the same compound, the Potency result in experiment [19], in [8], in [9], in experiment [10], in experiment [11] and in experiment [12] was “inactive” in each case. The Potency entry in experiment [13], in experiment [14] and in experiment [15] was “inactive” each time.

`CC1=CC(=O)NS(=O)(=O)O1`: the Potency entry in experiment [1], in experiment [2], in [4], in experiment [5], in experiment [19] and in [8] was “inactive” each time. For the same compound, the Potency entry in experiment [9], in [20], in experiment [10], in [11], in experiment [12] and in experiment [13] was “inactive” throughout. In addition, the Potency entry in experiment [14] and in [15] was “inactive” throughout. Further, the Potency in experiment [6] is 23 µM (active) and inactive.

For the compound `Oc1ccc2cc(SSc3ccc4cc(O)ccc4c3)ccc2c1`, the Potency entry in [17], in [2], in [4], in [5], in experiment [6] and in experiment [8] was “inactive” in each case. Moreover, the Potency result in [9], in experiment [20], in [11], in experiment [14] and in experiment [15] was “inactive” each time.

As to `Cc1ccc(S(=O)(=O)NC2CCCCC2)cc1`, the Potency result in [17], in experiment [2], in [3], in experiment [18], in experiment [5] and in experiment [6] was “inactive” in each case. For the same compound, the Potency entry in experiment [7], in experiment [19], in experiment [8], in experiment [20], in [10] and in [11] was “inactive” in each case. Also, the Potency entry in experiment [12], in experiment [13], in experiment [14] and in experiment [15] was “inactive” in each case.

As to `O=C(O)/C=C/c1ccccc1`, the Potency result in experiment [1], in [2], in experiment [3], in experiment [18], in experiment [4] and in experiment [5] was “inactive” each time. For the same compound, the Potency entry in experiment [6], in experiment [7], in experiment [19], in experiment [8], in experiment [9] and in [20] was “inactive” each time. Also, the Potency result in experiment [10], in [11], in [12], in [13], in experiment [14] and in experiment [15] was “inactive” in each case.

Consider `O=c1[nH]cnc2[nH]ncc12`, for which the Potency entry in experiment [17], in experiment [2], in experiment [4], in [5], in experiment [6] and in experiment [10] was “inactive” throughout. In addition, the Potency result in experiment [11], in experiment [12], in experiment [14] and in experiment [15] was “inactive” throughout.

As for `CCCO`, the Potency entry in experiment [1], in experiment [2], in [3], in [18], in experiment [4] and in experiment [5] was “inactive” each time. Moreover, the Potency result in [6], in experiment [7], in experiment [19], in experiment [8], in experiment [9] and in experiment [20] was “inactive” throughout. Moreover, the Potency result in [10], in experiment [11], in experiment [12], in experiment [13], in [14] and in experiment [15] was “inactive” throughout.
